In the library only some 8.3% were active in any assay of this set; here they are far more common.
HCMV antiviral = qHTS Assay for inhibitors of the human cytomegalovirus (HCMV). HFF cells, HCMV-luciferase reporter, 72 h; hits give low values. activity change, negative = inhibition, % at 57.5 µM. 410,000 compounds, 4.5% hits. AID 1259415, 2018; in the data active means activity change below about -60%; inconclusive means no clear call, values can overlap the other calls; inactive means above about -39%
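After 16 h attachment at 37C, HFF cells received test compound and HCMV-luciferase (1 PFU/cell); reporter luminescence read 72 h later, data normalized against buffer-only and known inhibitor Salinomycin.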
Lassa entry inh = qHTS for Inhibitors of binding or entry into cells for Lassa Virus; Potency, µM (top dose mostly 37.9 µM), without a hit: at the top dose activity change, negative = inhibition, hits mostly inhibitors; Lassa virus pseudotype entry inhibition, cell reporter; 300,000 compounds, 1.2% hits; calls by dose curve; tested in HEK293 cells; further: potency means the concentration at half of the fitted maximal effect; nearly all actives have a fitted effect of over 50% in size
HCV inh = qHTS Assay for Inhibitors of Hepatitis C Virus (HCV); Huh7.5.1 HCVcc-Cre infection, luciferase reporter, 44 h; Potency, µM (doses to about 41.8 µM), inactives show at the top dose activity change, negative = inhibition, actives largely listed as inhibitors; 340,000 compounds, 3.4% hits; AID 651820, 2012; further: potency means the concentration at half of the fitted maximal effect
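Cells (1,000/well) were plated 4 h before compound, then infected with HCVcc-Cre virus (~0.5 moi). After 44 h further culture, infection was read as luciferase luminescence following a 15 min substrate incubation at room temperature.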
FBPA Giardia inh = qHTS Assay for Inhibitors of Fructose-1,6-bisphosphate Aldolase from Giardia Lamblia; A8B2U2; Potency, µM (highest dose often 59.6 µM), for the others: at the top dose activity, negative = inhibition, hits mostly inhibitors; purified Giardia FBPA; 290,000 compounds, 0.71% hits; further: potency means the concentration at half of the fitted maximal effect; nearly all actives have a fitted effect of over 55% in size
Target sequence (A8B2U2 whole entry, looked up): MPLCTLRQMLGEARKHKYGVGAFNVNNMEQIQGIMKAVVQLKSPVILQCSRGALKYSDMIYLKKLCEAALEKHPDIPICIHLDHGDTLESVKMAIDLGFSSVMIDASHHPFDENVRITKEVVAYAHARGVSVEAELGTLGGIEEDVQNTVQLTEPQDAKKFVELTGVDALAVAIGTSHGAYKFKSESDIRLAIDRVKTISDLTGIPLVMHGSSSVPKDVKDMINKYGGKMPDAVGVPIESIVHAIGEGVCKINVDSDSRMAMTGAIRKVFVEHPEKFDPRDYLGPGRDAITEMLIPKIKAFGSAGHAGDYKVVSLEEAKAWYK
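40 nM FBPA preincubated 10 min at RT with compound (up to 57.5 uM final), then substrate plus GAPDH/TPI/NAD/arsenate coupling and diaphorase/resazurin added. Fluorescence read after 20 min at RT, 525/598 nm.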
FMDV inh = High Throughput Screening for Foot and Mouth Disease Virus Antivirals | FMDV antiviral cell-based qHTS | 410,000 compounds, 1.2% hits | Potency, µM (highest dose often 57.9 µM), for inactives: at the highest dose activity change, negative = inhibition, most hits filed as inhibitors; calls by dose curve; tested in HEK293T cells; further: read-out not given here; potency means the concentration at half of the fitted maximal effect; nearly all actives have a fitted effect of over 45% in size
MARV entry inh = qHTS for inhibitors of binding or entry into cells for Marburg Virus | Marburg virus pseudotyped entry inhibition, cell reporter | Potency, µM (series often up to 37.8 µM), for the others: at the highest dose activity change, negative = inhibition, hits mostly inhibitors | 300,000 compounds, 1.8% hits; calls by dose curve; tested in HEK293 cells; further: potency means the concentration at half of the fitted maximal effect
An asterisk follows results filed as active; ! = not confirmed by another sample; [ ] = another dose, or the depositor's remark. Unless noted, the call rests on the fitted dose curve; in most records, active means well fitted curve in the direction sought with a large enough effect; inconclusive means small, poorly fitted or top-dose-only effect, or another doubt; inactive means no such curve, though single readings can be large; an effect the other way counts as inactive or inconclusive. On the % scale 0 is the no-effect control and ±100 the full control effect.

`CC1=C[C@@H](C)OC2(C1)C(=O)N(CC1CC1)c1cccc(Br)c12` (stereo partly specified) gave MARV entry inh 2.7%[14.2 µM].
Screening COc1cccc(NC(=S)/C(=C(\[O-])c2cc(C)n(-c3ccccc3F)c2C)[n+]2ccc(N(C)C)cc2)c1 returned HCMV antiviral -94.7*, HCV inh inconclusive, FBPA Giardia inh -19.5% and FMDV inh 0.0%.
For Cc1cccc(CN(CC(=O)N/N=C/c2ccco2)S(=O)(=O)c2ccc(Cl)cc2)c1 the results were HCMV antiviral -33.3, Lassa entry inh inconclusive, HCV inh -15.0%, FBPA Giardia inh -8.3%, FMDV inh 0.0% and MARV entry inh -5.5%.
Screening Cc1ccccc1NC(=O)NNC(=O)CCc1ccccc1 returned HCMV antiviral 6.5, Lassa entry inh 26.1%[46.1 µM], HCV inh 12.0%, FBPA Giardia inh 1.3%, FMDV inh 2.5% and MARV entry inh 4.0%[46.1 µM].
O=C(Nc1ccc2c(c1)OCCO2)c1cccc2nc3ccccc3nc12 was read as HCMV antiviral -92.1*, Lassa entry inh -29.3%, HCV inh inconclusive, FMDV inh inconclusive and MARV entry inh inconclusive.
`COc1ccccc1C(NC(=O)C1CCCCC1)c1c(O)ccc2ccccc12` (stereo unspecified) gave HCMV antiviral -102.0*, Lassa entry inh 5.2%, HCV inh 2.8%, FBPA Giardia inh 2.8%, FMDV inh -10.8% and MARV entry inh inconclusive.
Cc1cccn2c(=O)c(/C=C(\C#N)C(=O)NC3CCS(=O)(=O)C3)c(N3CCC(C)CC3)nc12 (stereo unspecified) was read as HCMV antiviral 1.5, Lassa entry inh -0.1%, HCV inh 4.6%, FBPA Giardia inh -3.4%, FMDV inh -14.4% and MARV entry inh -6.2%.
`CC(OC(=O)c1c2c(nc3ccccc13)/C(=C\c1ccc3c(c1)OCO3)CCC2)C(=O)Nc1ccc(S(N)(=O)=O)cc1` (stereo unspecified) gave Lassa entry inh inconclusive, HCV inh inconclusive, FBPA Giardia inh -21.0%, FMDV inh 30.5% and MARV entry inh inconclusive.
Screening O=C(NNc1c2ccccc2nc2ccccc12)c1ccccc1O returned HCMV antiviral -21.7, Lassa entry inh inconclusive, HCV inh 8.91µM*, FBPA Giardia inh -5.9%, FMDV inh -16.5% and MARV entry inh inconclusive.
For Cc1cc(C)nc(Sc2nc(Cl)nc(N(c3ccccc3)c3ccccc3)n2)n1 the results were HCMV antiviral 90.5, Lassa entry inh -8.9%, HCV inh inconclusive, FBPA Giardia inh -12.7%, FMDV inh 35.5µM* and MARV entry inh inconclusive.
COc1ccc(C(=O)/C=C2/C(=O)Nc3ccccc32)cc1 was read as HCMV antiviral -13.4, HCV inh -1.0%, FBPA Giardia inh 6.8% and FMDV inh 3.16µM*.
Screening COc1ccc(-c2cccc(NC(=O)c3ccc4c(c3)OCO4)c2)nn1 returned HCMV antiviral -19.6, Lassa entry inh -9.2%, HCV inh 15.8µM*, FMDV inh 26.6% and MARV entry inh inconclusive.
For CN(C)CC[C@H](c1ccc(Br)cc1)c1ccccn1 the results were FBPA Giardia inh 0.7%[21.7 µM] and MARV entry inh 8.91µM*!.
For Cc1ccc(Cn2c(=N)n(CC(O)c3ccco3)c3ccccc32)cc1 (stereo unspecified) the results were HCMV antiviral -26.3, Lassa entry inh -20.8%, HCV inh inconclusive, FBPA Giardia inh -0.3%, FMDV inh inconclusive and MARV entry inh 11.2µM*.
O=C(Nc1ccc(Br)cc1)c1cc(Br)cc(Br)c1O was read as HCMV antiviral -99.1* and FBPA Giardia inh inconclusive.
Screening CCOC(=O)c1ccc(-n2c(CCC(=O)O)ccc2-c2ccccc2)cc1O returned HCMV antiviral 12.2, Lassa entry inh 3.4%[46.1 µM], FMDV inh -13.1% and MARV entry inh 8.8%[46.1 µM].
COc1ccc(Cl)cc1Nc1nc(-c2sc(NC(=O)c3ccco3)nc2C)cs1 was read as HCMV antiviral -31.9, HCV inh 2.51µM*, FBPA Giardia inh -9.4% and FMDV inh -23.4%.
COC(=O)CN1C(=O)CSc2ccc(S(=O)(=O)Nc3ccc(C(C)=O)cc3)cc21 was read as HCMV antiviral inconclusive, Lassa entry inh 21.2%[46.1 µM] and FMDV inh 78.6%.
COC(=O)c1ccc(OCC(O)CN2C(=O)c3ccccc3C2=O)cc1 (stereo unspecified) was read as HCMV antiviral -2.6, HCV inh 1.0%, FBPA Giardia inh 2.6% and FMDV inh -1.9%.
Screening Cc1ccc(NC(=O)Nc2ccc3nc(N4CCN(C)CC4)cc(C)c3c2)cc1C returned HCMV antiviral -100.1*, Lassa entry inh inconclusive and FMDV inh -1.8%.
O=C(Nc1ccc(NC(=O)c2ccc3c(c2)OCCO3)cc1)c1ccccc1 was read as HCMV antiviral inconclusive, Lassa entry inh inconclusive, HCV inh inconclusive, FBPA Giardia inh 7.2%, FMDV inh 30.1% and MARV entry inh inconclusive.
CNc1ncncc1-c1ccccc1C(F)(F)F was read as FBPA Giardia inh -6.1% and FMDV inh -5.5%.
For O=C(NCC1CCN(Cc2cccc(Cl)c2)CC1)C1CCCN(c2ncnc3c2nc2n3CCCCC2)C1 (stereo unspecified) the results were HCMV antiviral inconclusive, HCV inh inconclusive, FBPA Giardia inh 4.3% and FMDV inh -19.4%.
`Cc1cc(N2CCN(C)CC2)nc2ccc(NC(=O)CCC(=O)N3CCN(c4ccc([N+](=O)[O-])cc4)CC3)cc12` gave HCMV antiviral -63.9*, Lassa entry inh -6.8%[46.1 µM], HCV inh 11.2µM*, FBPA Giardia inh -18.1%, FMDV inh -17.3% and MARV entry inh inconclusive.
`Cc1nc(C)c(-c2ccc(SCC(=O)Nc3ccc(Cl)c(Cl)c3)nn2)s1` gave HCMV antiviral 13.5, Lassa entry inh inconclusive and FMDV inh inconclusive.
For CC1(Cc2ccc3c(c2)OCO3)C(=O)Nc2c(Cl)ccc(Cl)c21 (stereo unspecified) the results were HCMV antiviral -68.4* and FMDV inh 0.0%.
O=C(O)c1ccc(CSc2nc3ccccc3c(=O)n2-c2ccccc2)cc1 was read as HCMV antiviral 28.0, HCV inh 4.4%, FBPA Giardia inh inconclusive and FMDV inh -5.0%.
